TDP1 cell CPT – growth inhibition of DT40 Tdp1-/-;hTDP1 cells with camptothecin (screen for TDP1 inhibitors) | chicken DT40 Tdp1-/-;hTDP1 cells + 20 nM CPT, ATP luminescence, 48 h | AID 686979 | 420,000 compounds, 12% hits | Potency, µM (doses to about 46.2 µM), without a hit: at the top dose activity change, negative = growth inhibition, actives largely listed as inhibitors; note: potency is the fitted concentration of half-maximal effect; nearly all actives have a fitted effect of over 55% in size
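Chicken DT40 Tdp1-/- cells complemented with human TDP1, 400 cells/well, exposed to compounds plus 20 nM camptothecin for at least 48 h at 37 C; viability read as ATP content by CellTiter-Glo luminescence.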
CtBP-E1A blk – blocks the CtBP interaction with E1A; AlphaScreen GST-E1A/His-CtBP binding, 1536-well; hits give low values; 340,000 compounds, 0.49% hits; AID 651724; activity change, % (no concentration beside the values); in the data active = activity change below about -65%; inconclusive = mostly about -30% to -63%
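GST-E1A and His-tagged CtBP (125 nM each as 5X stock) were preincubated with pin-transferred compound for 2 h at 37 °C in the dark, then glutathione donor and nickel acceptor beads were added for 1 h before AlphaScreen reading.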
IL1B secr inh – inhibitors of inflammasome signaling (IL-1 beta secretion) | 360,000 compounds, 4.7% hits | THP-1 LPS/ATP IL-1B secretion, AlphaLISA, 16 h; hits give low values | activity change, % at 57.5 µM; in the data active = activity change below about -50%; inconclusive = mostly about -30% to -49%
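Secreted IL-1B measured by AlphaLISA bead assay after 16 h compound exposure of THP-1 cells; compounds (final up to 57.5 uM) added 1 h before LPS (250 ng/mL) and ATP (1.25 mM) stimulation; lower signal means less secretion.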
Six1-Eya2 blk – blocks human Six1 binding to Eya2; AlphaScreen GST-Six1/His-Eya2 binding, biochemical; hits give low values; activity change, % (concentration not given with the values); 360,000 compounds, 0.56% hits; AID 651725; in the data active = activity change below about -65%; inconclusive = mostly about -30% to -63%
Target sequence (O00167 whole entry, looked up): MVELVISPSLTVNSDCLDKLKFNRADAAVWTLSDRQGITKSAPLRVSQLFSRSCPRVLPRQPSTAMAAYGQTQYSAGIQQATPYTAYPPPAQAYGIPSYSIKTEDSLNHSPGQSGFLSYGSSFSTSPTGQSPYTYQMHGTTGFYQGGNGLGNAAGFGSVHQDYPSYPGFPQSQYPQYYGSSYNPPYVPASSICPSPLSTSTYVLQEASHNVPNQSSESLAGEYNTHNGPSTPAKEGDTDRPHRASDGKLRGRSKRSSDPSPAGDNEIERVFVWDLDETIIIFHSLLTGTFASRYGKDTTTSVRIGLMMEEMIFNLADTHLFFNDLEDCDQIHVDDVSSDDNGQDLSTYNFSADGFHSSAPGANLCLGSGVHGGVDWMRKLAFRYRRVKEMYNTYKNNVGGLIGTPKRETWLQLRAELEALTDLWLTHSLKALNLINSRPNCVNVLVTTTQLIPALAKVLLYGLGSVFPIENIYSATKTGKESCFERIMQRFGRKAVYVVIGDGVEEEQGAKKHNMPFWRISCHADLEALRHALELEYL
Target sequence (Q15475 whole entry, looked up): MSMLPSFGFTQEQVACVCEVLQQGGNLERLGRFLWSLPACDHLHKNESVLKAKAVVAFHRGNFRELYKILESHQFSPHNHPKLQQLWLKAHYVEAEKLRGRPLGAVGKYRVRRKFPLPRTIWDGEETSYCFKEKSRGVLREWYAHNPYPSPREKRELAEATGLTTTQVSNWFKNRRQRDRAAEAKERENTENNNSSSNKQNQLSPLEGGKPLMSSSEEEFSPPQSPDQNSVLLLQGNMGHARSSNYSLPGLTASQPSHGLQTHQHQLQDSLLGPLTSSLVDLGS
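AlphaScreen with GST-Six1 and His-Eya2 (5X mix: 250 nM and 500 nM), glutathione donor and nickel acceptor beads; buffer 50 mM Tris pH 8.0, 300 mM NaCl, 1 mM TCEP; 1 h at 37 C in the dark.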
TDP1 inh – blocks human tyrosyl-DNA phosphodiesterase 1. recombinant TDP1, AlphaScreen DNA substrate cleavage. Potency, µM (doses to about 130 µM), inactives show at the highest dose activity change, negative = inhibition, actives largely listed as inhibitors. AID 485290. 350,000 compounds, 0.28% hits. Q9NUW8; note: potency is the fitted concentration of half-maximal effect; nearly all actives have a fitted effect of over 40% in size
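Enzyme-compound mixtures sat 15 min at room temperature, followed by a 5 min reaction with 15 nM final substrate and 10 min with AlphaScreen beads. Recombinant human Tdp1 was used at 1 nM final.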
DT40 TDP1 no CPT – qHTS for Inhibitors of human tyrosyl-DNA phosphodiesterase 1 (TDP1): qHTS in cells in absence of CPT. DT40 Tdp1-/- hTDP1 cells, no CPT, ATP luminescence, 48 h. Potency, µM (doses to about 46.2 µM), without a hit: at the top dose activity change, negative = growth inhibition, hits mostly inhibitors. 420,000 compounds, 15% hits. AID 686978, 2013; note: potency is the fitted concentration of half-maximal effect; nearly all actives have a fitted effect of over 55% in size
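Compound effects on proliferation are scored in DT40 Tdp1-/-;hTDP1 cells in the absence of CPT. ATP levels (CellTiter-Glo luminescence) are recorded after a ≥48 hr, 37 °C incubation.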
* = called active by the depositor; ? = inconclusive; · = not tested or not shown; [ ] = remark or other dose. Rows were chosen to be rich in hits. Some 18% of all compounds tested hit in one or more screens of this group. Unless noted, calls come from the whole dose curve; as a rule, active = well fitted curve in the direction sought with a large enough effect; inconclusive = small, poorly fitted or top-dose-only effect, or another doubt; inactive = no such curve, though single readings can be large; an effect the other way counts as inactive or inconclusive. % is set by controls: 0 for no effect and ±100 for the full control effect.

SMILES	TDP1 cell CPT	CtBP-E1A blk	IL1B secr inh	Six1-Eya2 blk	TDP1 inh	DT40 TDP1 no CPT
CCCCOc1ccc(OCCNC(=O)c2ccco2)cc1	?	1.2	8.2	2.0	7.2%[0.0935 µM]	16.4µM*
CCCc1nc2scc(-c3ccccc3)c2c(=O)n1N	-29.0%	0.5	1.4	1.1	0.0%	?
O=C(CCc1ccc(S(=O)(=O)NCCc2ccccc2)cc1)N1CCN(Cc2ccc3c(c2)OCO3)CC1	·	·	·	·	5.3%	·
O=C(COC(=O)c1ccccc1O)Nc1cc(S(=O)(=O)N2CCCCCC2)ccc1Cl	-10.6%	-6.8	14.5	-1.8	0.5%	-6.3%
NC(=O)COC(=O)c1cc(-c2ccco2)nc2ccccc12	7.4%	-13.5	-19.8	-12.1	·	-2.9%
CC1(c2ccccc2)CC(C)(C)N2C(=O)/C(=C3\SC(=S)NC3=O)c3cccc1c32 (stereo not drawn)	23.1µM*	5.4	22.2	-7.3	4.1%	14.6µM*
CCOC(=O)C1CCC(CN(Cc2c(Cl)cccc2Cl)S(=O)(=O)c2ccc(Cl)cc2)CC1 (stereo not drawn)	?	·	·	·	2.6%	20.6µM*
CCOc1ccc(/C(O)=C/C(=O)C(=O)Nc2ccc(S(=O)(=O)NC(C)=O)cc2)cc1	25.9µM*	-26.9	0.0	?	-1.1%	-18.5%
COc1cc(NC(=O)c2ccccc2)c(OC)cc1NC(=O)CN1CCOCC1	-19.6%	-6.0	?	-11.6	0.0%	?
COC(=O)[C@@H]1C2CC3c4[nH]c5cc(OC)ccc5c4CCN3CC2C[C@H](OC(=O)c2cc(OC)c(OC)c(OC)c2)C1OC (stereo partly drawn)	23.1µM*	·	·	·	19.7%	?
c1ccc2c(c1)Cc1cc3ccccc3nc1-2	?	-28.9	13.2	-23.9	5.7%	20.6µM*
Cc1ccc(OCc2cc(C(=O)N3CCCCCCC3)no2)cc1C	-17.9%	2.1	-14.7	10.8	-7.3%	5.2%
CC(=O)Oc1ccc(C(=O)OCC(=O)c2c(N)n(C)c(=O)n(C)c2=O)cc1OC(C)=O	-11.5%	-18.2	-2.9	-82.9*	-3.6%	-13.2%
COc1ccc(C2c3[nH]c4ccccc4c3CCN2CCCn2cccn2)c(C)c1C (stereo not drawn)	11.6µM*	-10.4	-21.1	-21.6	6.0%	13µM*
C[C@@H]1CN([C@@H](C)CO)C(=O)CCCn2nncc2CO[C@@H]1CN(C)S(=O)(=O)c1ccc(-n2cccn2)cc1	3.5%	0.9	-10.4	3.2	·	-4.0%
CCOC(=O)c1c(-c2ccc(OC)cc2)oc2ccc(OCC(N)=O)cc12	?	-5.8	29.0	-2.1	·	-4.0%
COC(=O)C(Cc1ccc(OC(=O)c2ccc(Cl)cc2)cc1)N1Cc2ccccc2C1=O (stereo not drawn)	?	-4.5	-4.0	1.2	0.0%	?
CCOC(=O)C1=CCN(S(=O)(=O)c2ccc(F)cc2)C1c1ccc(C)cc1 (stereo not drawn)	-20.0%	4.6	0.0	2.6	·	?
COc1ccc(S(=O)(=O)Nc2ccc3c(c2)C(=O)N([C@H](C)CO)C[C@H](C)[C@@H](CN(C)S(=O)(=O)c2ccccc2)O3)cc1	20.6µM*	3.8	-14.1	0.1	0.3%	?
Cc1ccc(C)c(N2CCN(C(=O)c3ccc4c(=O)n(CCc5ccccc5)c(=O)[nH]c4c3)CC2)c1	20.6µM*	·	·	·	5.9%	16.4µM*
c1ccc(-c2cnc(-c3ccccn3)nn2)cc1	?	-85.7*	92.9	-90.9*	·	?
CCc1cccc(C)c1NS(=O)(=O)Cc1ccccc1	?	1.9	7.8	-15.4	·	?
COc1ccc(-c2nc(SCC(=O)c3ccc(OC)c(Br)c3)n[nH]2)cc1	?	·	·	·	8.6%	23.1µM*
COc1ccc(NC(=O)CCCSc2nc(-c3ccco3)cc(C(F)(F)F)n2)c(OC)c1	?	·	·	·	3.2%	?
O=C(NCCS(=O)(=O)N1CCN(c2ccccc2F)CC1)c1ccc(Br)cc1	-25.1%	3.0	0.0	4.1	3.2%	3.3%
SMILES	TDP1 cell CPT	CtBP-E1A blk	IL1B secr inh	Six1-Eya2 blk	TDP1 inh	DT40 TDP1 no CPT
Cc1cc(N(CC(=O)NC2CC2)S(C)(=O)=O)ccc1Br	-13.3%	-7.4	7.6	0.3	3.1%	-9.5%
Cc1ccc(-c2ccccc2NC(=O)CCl)o1	14.6µM*	4.0	-59.1*	-0.1	11.1%	20.6µM*
O=C(CN1CCN(C(=O)c2ccco2)CC1)Nc1cccc([N+](=O)[O-])c1	-27.2%	14.6	-1.3	0.8	-2.4%	?
CC(C(=O)N1CCc2ccccc21)N1CCN(S(=O)(=O)c2ccc(C(F)(F)F)cc2)CC1 (stereo not drawn)	?	6.9	-7.7	-0.7	1.0%	?
CCOC(=O)C(C)Sc1nnc(NC(=O)c2cccc([N+](=O)[O-])c2C)s1 (stereo not drawn)	-10.9%	1.2	38.4	-4.2	-2.6%	?
Cc1ccc(NC(=O)Nc2nnc(SCC(=O)N3CCCCC3)s2)cc1	?	·	·	·	0.0%	?
CCc1nc2ccccc2nc1N1CCN(S(=O)(=O)c2c(C)cc(Cl)cc2C)CC1	-26.0%	·	78.2	3.2	2.5%	-24.0%
COc1ccc(CCn2c3c(c(=O)[nH]c2=S)CN(C)CN3)cc1OC	10.1%	·	·	·	-0.1%	1.1%
CC(C)CC(=O)NC(=S)Nc1nc(-c2cccc3ccccc23)cs1	-16.6%	-3.3	22.9	-5.9	4.1%	20.6µM*
CCOC(=O)c1c2ccc(OCC(=O)N/N=C/c3ccc(C)cc3)cc2n2ccccc12	?	-1.6	3.8	-0.3	2.0%	18.4µM*
O=C(COc1ccc(S(=O)(=O)NC2CCCCC2)cc1)N1CCN(c2ccc(F)cc2)CC1	16.4µM*	2.0	-21.1	-12.4	6.1%	20.6µM*
O=C(Nc1ccc(-c2ccccc2)cc1)c1ccc2c(c1)S(=O)(=O)c1ccccc1C2=O	-20.4%	-5.1	13.0	0.0	·	-11.4%
CCCCCC(=O)Nc1ccc(C(=O)CN2C(=O)NC3(CCCCCC3)C2=O)cc1	5.8µM*	0.9	94.7	9.4	-12.4%	3.66µM*
Cc1ccc(C(C)C)c(OCC(=O)Nc2cccc(-c3nc4ncccc4o3)c2)c1	20.6µM*	·	·	·	-0.4%[12.3 µM]	20.6µM*
COc1ccc(CNC(=O)C[C@H]2C(=O)N(Cc3ccc(OC)cc3)C[C@@H]2Cc2ccccc2)cc1	20.6µM*	4.7	4.8	0.6	·	8.91µM*
Cc1csc(NC(=O)CSc2nc(C(C)C)nc3c2c(=O)n(C)c(=O)n3C)n1	10.3µM*	-1.2	6.4	0.8	5.2%	4.61µM*
COc1ccc(-n2c(-c3ccc(Cl)cc3)c[n+]3c2CCCCC3)cc1	0.82µM*	5.3	0.0	8.7	-4.1%	0.731µM*
Brc1ccc(OCCCCCN2CCOCC2)cc1	3.0%	11.7	-59.0*	4.2	-7.4%	-5.7%
COc1ccc(N2CCN(C(=O)CN(C3CCCCC3)S(C)(=O)=O)CC2)cc1	-21.2%	15.7	-1.0	3.5	-2.6%	-26.9%
C=CCc1ccc(OCCOCCNCCOC)c(OC)c1	-5.7%	-0.9	-20.0	-7.4	3.8%	-11.1%
Cc1cccc(N2CCN(C(=O)c3c4c(nc5ccccc35)C(=O)N(C3CCCCC3)C4)CC2)c1C	7.31µM*	·	·	·	8.4%	5.8µM*
